The values below come from PubChem BioAssay (NCI).

This is part of a sample that, as a whole, favours compounds with a hit. Of some 83,000 tested, about 20% had one in any assay.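 Activity criterion: percent growth below 10, measured after cells in 96-well plates were exposed to a single compound concentration for 48 hours.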 Active and inactive are the calls of the source.

The subject of this assay is SK-MEL-5 melanoma. The experiment in a line: NCI-60 one-dose screen, 48 h (100 = growth as untreated, 0 = no growth, -100 = all killed). The following applies: 10 µM.
Consider `COc1cc2c3c(n(CCCNC(C)C)c(=O)c2cc1OC)-c1nc2c(cc1C3=O)OCO2`, for which the growth was 54.4% (inactive).

`COc1ccc2cc([C@H](C)C(=O)NCc3ccccc3)ccc2c1`: the growth was 18.7% (inactive).

On to `O=C(Cn1nc(-c2ccccc2)ccc1=O)NNC(=S)NC1CCCCC1`, for which the growth was 100% (inactive).

On to `CN1CCCN(Cc2ccc(C(=O)Nc3cccc(Nc4ccc5cc(O)ccc5n4)c3)cc2C(F)(F)F)CC1`, for which the growth was 32.4% (inactive).

`O=C1Nc2cc(Cl)ccc2/C1=C/c1cccc(OCc2ccccc2)c1`: the growth was -98% (active).

`C/C(=C\CC/C=C(\C)CC/C=C(\C)CC[C@@H](O)C(C)(C)O)CC/C=C(\C)CC[C@@H](O)C(C)(C)O`: the growth was -16.3% (active).

Turning to `O=C(c1ccc([N+](=O)[O-])c([N+](=O)[O-])c1O)n1[nH]c(=O)c2ccccc2c1=O`, the growth was 77.8% (inactive).

Turning to `O=C(O)CCCCCCCCCCN1C(=O)/C(=C/c2cnc(-c3ccc(Cl)cc3)s2)SC1=S`, the growth was 27.4% (inactive).

Take `O=C1Nc2ccc(F)cc2/C1=C/c1cccc(OCc2ccccc2)c1`: the growth was -24.7% (active).

For `COc1ccc(-c2nc(S(=O)(=O)c3ccccc3)c(S(C)(=O)=O)o2)cc1`, the growth was 66.5% (inactive).

On to `COc1ccc(C(=O)NC(=S)N2CCN(c3ncnc4c3cnn4-c3ccccc3)CC2)cc1`, for which the growth is 71.6% (inactive).

As to `C=CC(=O)Nc1nc(-c2cccc(NS(=O)(=O)c3cccc4c(N(C)C)cccc34)c2)cs1`, the growth was -87.7% (active).

As to `Cc1cc(=O)oc2cc(OCCCCOc3ccc(/C=C/C(=O)Nc4cccc(Cl)c4)cc3)ccc12`, the growth was 60.6% (inactive).

For the molecule `COc1ccccc1C(=O)NNC(=O)CSc1nc2c(c(=O)[nH]1)CCCC2`, the growth is 99.3% (inactive).

With `NC1=NC(c2ccccc2Cl)N=C(Nc2nn[nH]n2)N1` (configuration not stated), the growth is 98% (inactive).

Turning to `COc1ccc2nc(Cl)c(-c3cc(-c4ccccc4)nc(=O)[nH]3)cc2c1`, the growth is 74.2% (inactive).

For `O=c1[nH]n(C(=S)N/N=C/c2ccc(F)cc2)c(=O)c2ccccc12`, the growth is 73.1% (inactive).

For `O=C(CS(=O)(=O)c1oc(-c2ccc(Cl)cc2)nc1S(=O)(=O)c1ccccc1)N1CCCC1`, the growth was 84.2% (inactive).

Regarding `O=C1Nc2cc(Cl)ccc2/C1=C/c1cccc(OCc2ccc(Br)cc2F)c1`, the growth is -6.52% (active).

Turning to `Cc1nc2c(cnn2-c2ccccc2)c(=O)n1-c1ccc(NC(=O)c2ccc(F)cc2)cc1`, the growth is -15.4% (active).

Turning to `S=c1nc(-c2ccccc2)cc(-c2cc3ccccc3nc2Cl)[nH]1`, the growth was 32.1% (inactive).

Consider `Cc1ccc(C(=O)Nc2ccc(-n3c(C)nc4c(cnn4-c4ccccc4)c3=O)cc2)cc1`, for which the growth was 7.05% (active).

`Cc1cc(C)nc(NS(=O)(=O)c2ccc(N/C(N)=N/c3nccc(-c4cccs4)n3)cc2)n1`: the growth was 96.2% (inactive).

On to `COc1ccc(CN2[C@H](C(=O)NCc3ccc(C(=O)NO)cc3)Cc3c([nH]c4ccccc34)[C@H]2C2CC2)cc1`, for which the growth is 67.3% (inactive).

For `O=C1Nc2ccc(Cl)cc2/C1=C/c1cccc(OCc2ccccc2)c1`, the growth was 22.4% (inactive).

Regarding `O=C(Cn1cc(CSc2nnc3oc4ccccc4n23)nn1)Nc1ccc(Br)cc1`, the growth was 92.4% (inactive).

With `CCN1CCN(c2ccc(NC(=O)Nc3ccc(-c4cc(C(=O)NC)c5ncccc5n4)cc3)cc2C(F)(F)F)CC1`, the growth is -100% (active).

On to `COc1ccc(-c2nc(S(=O)(=O)c3ccc(C)cc3)c(S(=O)(=O)CC(=O)N(C)Cc3ccccc3)o2)cc1`, for which the growth is 78.4% (inactive).

Take `COC[C@@H](CC(C)C)N=C1NC(=O)/C(=C/c2ccc3ncsc3c2)N1`: the growth was -12.1% (active).

Consider `CC(C)Sc1nc(NC2CC2)c(C#N)c(-c2ccccc2)n1`, for which the growth is 93.1% (inactive).

In the case of `CCOC(=O)N/C(=C1/OCCN1C)[P+](c1ccccc1)(c1ccccc1)c1ccccc1`, the growth is 82.8% (inactive).

In the case of `CS(=O)(=O)Nc1ccc(-c2ccc3c(c2)ncn3-c2ccc(NC(=O)Nc3ccc(Cl)c(C(F)(F)F)c3)cc2)cc1`, the growth is -97.7% (active).

For the molecule `CN1CCc2c(sc3ncnc(N/N=C/c4cn(-c5ccccc5)nc4-c4ccc(Cl)cc4)c23)C1`, the growth was 30.7% (inactive).

Turning to `CC1(c2ccccc2)NC(=O)N(CC(=O)Nc2ccc(C(=O)/C=C/c3ccc(Br)cc3)cc2)C1=O` (configuration not stated), the growth is 27.5% (inactive).

As to `O=C(CN1CCN(c2ncnc3c2cnn3-c2ccccc2)CC1)Nc1nncs1`, the growth was 29.4% (inactive).

As for `COc1ccc(C=CC(=O)c2ccc(-n3c(C)nc4c(cnn4-c4ccccc4)c3=O)cc2)cc1`, the growth is 27.7% (inactive).

Regarding `O=C(c1ccc(-n2c(=O)[nH]c3ccccc3c2=O)cc1)N1CCOCC1`, the growth is 107% (inactive).
